# Screens from PubChem.
# The list is not random: actives were taken first. Their share in the collection is about 1.6%.
# SUMO HTRF inh: inhibitors of human SUMOylation (UBC9); HTRF SUMOylation assay, SAE1/SAE2 + UBC9, in vitro; P63279; 290,000 compounds, 0.36% hits; inhibition, % at 35 µM; AID 2006; in the data active means inhibition above about 50%, passing the limit was not always enough
# CASP6 VEID inh: caspase-6 (human) enzyme inhibition; P55212; 350,000 compounds, 0.53% hits; AID 686996; purified caspase-6, Z-VEID-R110 cleavage fluorescence; inhibition, % at 12.5 µM;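 active means mean inhibition across replicates at least about 35%, with every replicate also reaching that limit, limit read from the data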;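 further: 0% = median of neutral control wells and 100% = no fluorescence left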
# SIRT5 inh: inhibitors of human sirtuin-5 desuccinylase; Purified SirT5, succinyl-peptide AMC, trypsin-coupled fluorescence; inhibition, % at 15 µM; 330,000 compounds, 1.1% hits; in the data active means inhibition above about 15%
# NSD2 HMT inh: blocks human histone methyltransferase NSD2; O96028; NSD2 peptide methylation, AlphaScreen, 120 min; inhibition, % at 12.5 µM; 310,000 compounds, 0.54% hits; AID 743445; in the data active means inhibition above about 50%
# Numbers without * were called inactive; . = no result shown; ! = not active in a repeat.
SMILES,SUMO HTRF inh,CASP6 VEID inh,SIRT5 inh,NSD2 HMT inh
C[C@@H]1CN([C@@H](C)CO)C(=O)c2cccc(NC(=O)c3nc4ccccc4s3)c2O[C@@H]1CN(C)Cc1ccccc1,.,-4.8,5.7,.
COc1ccc(NC(=O)N(C)C[C@@H]2OCCCC[C@H](C)Oc3ccc(NC(=O)NC(C)C)cc3C(=O)N([C@@H](C)CO)C[C@@H]2C)cc1,.,2.2,3.2,.
C[C@H]1CN([C@@H](C)CO)C(=O)Cc2cc(NC(=O)c3ccncc3)ccc2O[C@H]1CN(C)S(=O)(=O)c1cn(C)cn1,.,0.0,-5.3,.
Cn1c(=O)cc(SCC(=O)N2CCN(C3CCCCC3)CC2)c2ccccc21,.,-5.3,16.8*,.
CC1=C(C(=O)N2CCOCC2)CC(CC(=O)NC2CC2)C(=O)N1CCC1=CCCCC1 (configuration not stated),.,0.1,17.3*,.
C[C@@H]1CCCCO[C@H](CN(C)C(=O)Nc2ccc(F)cc2)[C@@H](C)CN([C@H](C)CO)C(=O)c2cc(NC(=O)Nc3ccc(C(F)(F)F)cc3)ccc2O1,.,-1.2,-0.1,.
Cc1ccc(C)c(S(=O)(=O)Nc2ccc3oc(C)c(C(=O)O)c3c2)c1,-1.2,69.2*,8.3,49.0
Cc1noc(C)c1NC(=O)N(C)C[C@H]1Oc2c(NC(=O)Nc3ccc(F)cc3)cccc2C(=O)N([C@H](C)CO)C[C@H]1C,.,-5.9,-0.4,.
COc1ccc2c(c1)CCC1=C2NC(=S)NC1c1ccc(N(C)C)cc1 (configuration not stated),7.9,-10.0,15.3*,0.1
COc1cccc(S(=O)(=O)N(C)C[C@@H]2Oc3ncc(-c4cccc(C(F)(F)F)c4)cc3C(=O)N([C@H](C)CO)C[C@@H]2C)c1,.,0.6,19.7*,.
O=C(Nc1ccc(O)cc1C(=O)O)c1ccc2c(c1)C(=O)N(Cc1ccco1)C2=O,8.4,.,.,1.3
CCOCCCNC(=O)/C(C#N)=C/c1cc(C)c(O)c(C)c1,1.2,-0.3,23.3*,-0.5
C[C@@H]1CN([C@@H](C)CO)S(=O)(=O)c2ccc(-c3cccc(C#N)c3)cc2O[C@@H]1CN(C)CC1CC1,.,-3.0,2.3,.
C[C@@H]1CN([C@H](C)CO)C(=O)c2c(c3ccccc3n2C)-c2ccccc2CO[C@H]1CN(C)S(=O)(=O)c1ccc(C(F)(F)F)cc1,.,6.0,24.8*,.
O=C1/C(=C\c2ccco2)CCC/C1=C\c1ccco1,51.9*,73.8*,.,21.7
COC(=O)C[C@H]1CC[C@@H]2[C@H](COc3ccc(NC(=O)c4cnccn4)cc3C(=O)N2C)O1,.,57.0*,-1.6,.
O=C(c1ccccn1)N1CC2(C1)[C@@H](c1ccccc1)[C@@H](CO)N2Cc1ccc(Cl)cc1,.,-0.6,2.1,.
CC(=O)N(C)C[C@@H]1Oc2ncc(-c3ccccc3C)cc2C(=O)N([C@H](C)CO)C[C@@H]1C,.,0.1,5.0,.
CN1C(=O)c2cc(NC(=O)c3cccs3)ccc2OC[C@@H]2O[C@H](CC(=O)N3CCOCC3)CC[C@H]21,.,4.2,3.0,.
NC1=NC(=O)/C(=C\c2ccco2)S1,.,62.9*,8.5,29.6
COc1ccc(S(=O)(=O)Nc2ccc3c(c2)C(=O)N([C@H](C)CO)C[C@@H](C)[C@@H](CN(C)Cc2ccc(Oc4ccccc4)cc2)O3)cc1,.,-0.1,29.8*,.
CC(=O)N(C)c1ccc(NC(=S)Nc2ccccc2)cc1,-2.3,.,.,.
COc1cc(C(=O)NCCN2CCN(C(=O)c3cc(OC)c(OC)c(OC)c3)CC2)cc(OC)c1OC,-3.9,0.2,28.6*,1.1
O=C(N[C@@H]1CC[C@H](CC(=O)N2CCCCC2)O[C@H]1CO)c1ccc2c(c1)OCO2,.,1.9,-6.3,.
Cc1cc(C)n(CC(=O)c2cccc(N)c2)n1,2.2,-0.2,20.3*,-3.5
SMILES,SUMO HTRF inh,CASP6 VEID inh,SIRT5 inh,NSD2 HMT inh
O=C(/C=C/c1cccs1)Nc1ccncc1,16.4,-1.1,35.1*,2.4
O=C(c1cc2c(s1)-c1ccccc1S(=O)(=O)C2)N1CCCC1,4.0,-2.9,-0.5,-8.2
COC(=O)c1ccc(CN2CCCC(CNC(=O)Cc3ccc(OC)cc3)C2)cc1 (configuration not stated),-4.5,-1.1,-0.2,28.1
C[C@H](CO)N1C[C@H](C)[C@@H](CN(C)Cc2ccc(Cl)c(Cl)c2)Oc2c(NC(=O)c3ccc(-c4nccs4)cc3)cccc2C1=O,.,1.1,19.1*,.
Cc1cc(C)c2c(c1)NC(C(=O)O)C1CC=CC21 (configuration not stated),24.2,64.1*,18.2*,31.0
COc1ccc(S(=O)(=O)Nc2ccc3c(c2)CC(=O)N([C@H](C)CO)C[C@H](C)[C@@H](CN(C)CC2CCCCC2)O3)cc1,.,0.9,24.2*,.
